Compound activity as filed in PubChem.
hgDAF-12 ag: agonists of H. glycines DAF-12 nuclear receptor. HEK293 GAL4-hgDAF12 UAS-luciferase reporter, agonist luminescence; normalized to butyrate control. activation, % at 6.8 µM. 370,000 tested, 1.8% active;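 active = activation above a cutoff set at the mean of all screened compounds plus 3 SD, cut at about 10% in these data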;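 also: 0% = DMSO wells and 100% = sodium butyrate wells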
ssDAF12 agonist: S. stercoralis DAF-12 activation, primary screen. HEK293 ssDAF-12/GRIP1 lit1-tk-luc reporter, luminescence; % of 3 µM dafachronic acid response. activation, % at 6.8 µM. 370,000 tested, 1% active. AID 652126;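 active = activation above the mean over all tested compounds plus 3 SD, cut at about 0.9% in these data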;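 also: 0% = DMSO-only wells and 100% = 3 µM delta7-dafachronic acid wells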
DAX1 inh-1: DAX1 (NR0B1) inhibition, primary screen. 370,000 tested, 1.1% active. HEK293T StAR-luciferase reporter, SF-1/DAX-1 repression relief. inhibition, % at 6.8 µM;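 active = inhibition above the mean over all tested compounds plus 3 SD, cut at about 3.6% in these data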;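 also: 0% = DAX-1 cells with DMSO and 100% = cells lacking DAX-1 with DMSO; higher inhibition means more luminescence from relief of DAX-1 repression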
hcDAF-12 act: H. contortus DAF-12 activation, primary screen; activation, % at 6.8 µM; HEK293 hcDAF-12 lit1-tk-luc reporter, luminescence; 0% DMSO, 100% Δ7-dafachronic acid; 370,000 tested, 1.4% active;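 active = activation above the mean of all tested compounds plus 3 SD, cut at about 5.5% in these data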;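 also: 100% = response to 3 µM Δ7-dafachronic acid high control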
DAX1 inh-2: NR0B1 (DAX1) inhibition; inhibition, % at 6.75 µM; 340,000 tested, 0.99% active; P51843; HEK293 Gal4-DAX1 luciferase reporter, luminescence;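 active = inhibition above the mean over all tested compounds plus 3 SD, cut at about 4.2% in these data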;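 also: 0% = DAX1-transfected cells with DMSO and 100% = empty-vector control cells with DMSO; inhibition shows as a rise in luminescence from relieved DAX1 repression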
Target sequence (P51843 207-470 limits assumed): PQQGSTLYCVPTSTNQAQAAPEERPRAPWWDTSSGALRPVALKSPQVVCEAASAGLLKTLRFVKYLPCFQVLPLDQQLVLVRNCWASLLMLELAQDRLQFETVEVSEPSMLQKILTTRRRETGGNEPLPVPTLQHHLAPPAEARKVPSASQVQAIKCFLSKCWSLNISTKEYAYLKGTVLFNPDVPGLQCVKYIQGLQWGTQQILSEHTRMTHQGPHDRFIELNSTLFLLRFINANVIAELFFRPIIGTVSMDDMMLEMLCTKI
Wee1 degr inh: blocks degradation of human Wee1 kinase; P30291; HeLa Luc-Wee1K328M stability, luciferase luminescence; 100% = proteasome inhibitor MG132 effect; reporter increase, % at 5 µM; 220,000 tested, 1.2% active;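 active = activation above the mean of all tested compounds plus 3 SD, set per screening run, cut at about 8.8% in these data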;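 also: cells exposed to compound for 20 h before luminescence read; 0% = DMSO alone and 100% = MG132 at 30 µM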
Wee1 stab conf: confirmation of human Wee1 degradation inhibitors | shares compounds with Wee1 degr inh | HeLa Luc-Wee1K328M degradation, luminescence; vehicle 0%, proteasome-blocked wells 100% | activation, % at 5 µM | 1,100 tested, 4% active; in the data active = activation above about 8.9%
DAX1 conf: confirmation of human DAX1 (NR0B1) inhibitors | inhibition, % at 6.8 µM | shares compounds with DAX1 inh-1 | HEK293T StAR-promoter luciferase reporter, SF-1/DAX-1 repression | AID 652134 | 2,400 tested, 87% active;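 active = inhibition above the average of every tested compound plus 3 SD, cut at about 3.8% in these data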;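 also: 0% = DAX-1 cells with DMSO and 100% = no DAX-1 control cells with DMSO; active compounds raise luminescence by relieving repression of the StAR reporter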
SF1 AF2mut Luc: nonselective inhibitor or artifact in SF-1 mutant DAX1 counter-screen | shares compounds with DAX1 inh-1 | HEK293 StAR-luciferase, SF-1 AF2 mutant, luminescence | inhibition, % at 6.8 µM | 2,400 tested, 78% active;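 active = inhibition above the mean of all tested compounds plus 3 SD, cut at about 3% in these data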;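 also: 0% = DAX-1 transfected cells with DMSO and 100% = cells without DAX-1 with DMSO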
LXRb hcDAF ctr: counter-screen for hcDAF-12 agonists: agonists of human LXR-beta; shares compounds with hcDAF-12 act; HEK293 Gal4-LXR tk-luc reporter, luminescence, 24 h; normalized: DMSO 0%, positive control 100%; AID 743027; 3,400 tested, under 10 active; activation, % at 6.8 µM;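 active = mean percent activation of the reporter above a cutoff set as the average over tested compounds plus their standard deviation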
Target sequence (P55055 whole entry, looked up, the tested form may be a part): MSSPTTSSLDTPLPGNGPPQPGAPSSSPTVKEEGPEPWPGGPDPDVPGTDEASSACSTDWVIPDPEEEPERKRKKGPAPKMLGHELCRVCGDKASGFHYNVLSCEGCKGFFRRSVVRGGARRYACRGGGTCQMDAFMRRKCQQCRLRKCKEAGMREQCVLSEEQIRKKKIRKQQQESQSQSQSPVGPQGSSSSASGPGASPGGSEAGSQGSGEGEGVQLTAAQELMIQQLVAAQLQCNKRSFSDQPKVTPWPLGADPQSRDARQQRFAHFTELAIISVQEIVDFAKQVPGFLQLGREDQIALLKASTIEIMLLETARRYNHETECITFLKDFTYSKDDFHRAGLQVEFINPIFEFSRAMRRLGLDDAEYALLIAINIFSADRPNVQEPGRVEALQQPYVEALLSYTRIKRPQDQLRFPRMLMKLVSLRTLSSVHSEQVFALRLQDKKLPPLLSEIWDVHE
hcDAF12 ag: hcDAF-12 agonism, confirmation assay | HEK293 hcDAF-12 lit1-tk-luc reporter, luminescence; % of Δ7-dafachronic acid response | activation, % at 6.8 µM | AID 743032 | 3,400 tested, 61% active | shares compounds with hcDAF-12 act;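 active = mean activation across triplicate tests above the threshold derived from the earlier primary screen, cut at about 5.5% in these data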;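 also: 0% = DMSO only wells and 100% = 3 µM Δ7-dafachronic acid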
hgDAF12 ag: confirmation of H. glycines DAF-12 agonists; shares compounds with hgDAF-12 ag; HEK293 GAL4-hgDAF12 luciferase reporter, agonist mode; percent of butyrate response; activation, % at 6.8 µM; 3,300 tested, 80% active; AID 743050;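 active = mean activation over triplicate wells above the hit cutoff derived from the earlier primary screen, cut at about 11% in these data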;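 also: 0% = DMSO low control and 100% = 2 mM sodium butyrate high control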
LXRb DAF12 ctr: counter-screen for DAF-12 agonists: agonists of human LXR-beta | shares compounds with hgDAF-12 ag | HEK293 Gal4-LXR luciferase reporter, 24 h | activation, % at 6.8 µM | 3,300 tested, under 10 active | AID 743051;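 active = mean activation of the triplicate above a set limit carried over from the primary screen, none filed active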
Starred values were filed as active, the others as inactive; x = no result shown. An excerpt weighted towards active compounds, which were near 4.6% of everything screened.

SMILES | hgDAF-12 ag | ssDAF12 agonist | DAX1 inh-1 | hcDAF-12 act | DAX1 inh-2 | Wee1 degr inh | Wee1 stab conf | hgDAF12 ag | LXRb DAF12 ctr | others
COc1cccc(-c2cc(C(=O)NC3CCCC3)no2)c1 | 19.9* | 0.0 | 5.0* | 5.1 | 1.9 | 14.6* | 2.7 | 16.4* | 1.0 | DAX1 conf=9.9*;SF1 AF2mut Luc=5.3*
COCC(=O)Nc1c(C(=O)Nc2ccc3c(c2)OCCO3)oc2ccccc12 | 17.0* | -0.5 | 4.6* | 3.5 | 1.0 | 11.8* | 7.5 | 17.7* | 0.9 | DAX1 conf=8.6*;SF1 AF2mut Luc=5.9*
CC(C)c1ccc(/C=N/NC(=O)c2cccc(Cl)c2)cc1 | 15.1* | -0.1 | 3.4 | 3.3 | 1.4 | 13.5* | 6.0 | 24.2* | 0.7
O=C(Nc1ccccn1)c1csc2c1CCCC2 | 18.8* | 0.2 | 2.6 | 6.0* | 1.2 | 18.1* | 5.5 | 16.1* | 0.6
NC(=O)c1ccc(NC(=O)COC(=O)/C=C/c2ccc3c(c2)OCO3)cc1 | 0.6 | -0.8 | -0.7 | 0.5 | 2.6 | 0.4 | x | x | x
CC(C)CC(=O)Nc1ccc(-c2nc3ccccc3c(=O)[nH]2)cc1 | 15.7* | -0.1 | 5.0* | 3.2 | 1.5 | 13.4* | -1.2 | 20.6* | 1.2 | DAX1 conf=16.5*;SF1 AF2mut Luc=7.6*
CC(C)N1CC(=O)N2CSCC2C1=O (configuration not stated) | 0.1 | -0.5 | 1.0 | -0.7 | x | x | x | x | x
O=C(O)C1CC(=O)N(c2ccc(OCc3ccccc3Cl)cc2)C1 (configuration not stated) | -2.3 | -1.1 | 0.3 | -0.5 | -0.2 | 6.2 | x | x | x
C/C(CCc1ccc2c(c1)OCO2)=N\NC(=O)c1ccccc1Cl | 1.6 | -1.2 | 1.1 | 2.7 | 1.5 | 2.3 | x | x | x
COC(=O)c1cccc(OCC(C)CN2CCC(C(O)(c3ccccc3)c3ccccc3)CC2)c1 (configuration not stated) | -2.8 | -1.4 | -1.4 | 2.1 | x | x | x | x | x
CCCCNC(=O)c1nc(C2CCN(S(=O)(=O)c3ccccc3C(F)(F)F)CC2)oc1-c1ccccc1 | -0.4 | -1.0 | -2.5 | -0.9 | x | x | x | x | x
CCCCCOc1ccc(Cn2ccnc2)cc1[N+](=O)[O-] | -3.2 | -2.3 | 0.0 | -2.4 | -2.7 | -0.6 | x | x | x
CS(=O)(=O)N1N=C(c2ccc(Br)cc2)CC1c1ccc2c(c1)OCO2 (configuration not stated) | x | x | x | x | 2.3 | -0.6 | x | x | x
Cc1nc(N)nc(Nc2ccc(C#N)cc2)c1Br | 2.9 | -2.9 | -0.6 | -2.8 | 0.1 | -0.7 | x | x | x
CCc1ccc(NC(=O)Nc2cccc(OC)c2)cc1 | 18.3* | -0.6 | 2.1 | 0.3 | 1.1 | 12.1* | 3.1 | 15.4* | 0.4
CN1/C(=C\C(=O)c2cccnc2)Sc2ccccc21 | 17.6* | -0.7 | 3.3 | 2.0 | 1.4 | 13.4* | 4.8 | 11.5* | 0.6
CCN(CC)c1ccc(C(=O)Nc2cccc(F)c2)cc1 | 15.0* | 0.2 | 1.8 | 7.2* | 1.5 | 13.9* | 4.8 | 19.1* | 1.1 | LXRb hcDAF ctr=1.5;hcDAF12 ag=4.1
Cn1c(C(=O)Nc2ccc3c(c2)OCCO3)cc2sccc21 | 14.9* | 1.2* | 6.9* | 9.7* | 1.8 | 16.4* | 7.1 | 17.9* | 0.9 | DAX1 conf=8.8*;SF1 AF2mut Luc=6.8*;LXRb hcDAF ctr=1.0;hcDAF12 ag=5.1
CCOc1ccc(CCNC(=O)C2CCCCC2)cc1OCC | -1.4 | -2.0 | x | -2.7 | x | x | x | x | x
Cc1cc(S(=O)(=O)Nc2ccc(C(=O)NC3CC3)cc2)ccc1F | 0.4 | -1.1 | -0.4 | 0.1 | 2.1 | x | x | x | x
CN(C)c1ccc(N=Nc2ccc(C(=O)O)cc2)cc1 | 8.8 | 0.3 | 2.1 | 4.8 | -5.0 | x | x | x | x
CCOC(=O)CSc1nc(-c2ccncc2)ccc1C#N | 16.5* | 0.9* | 3.4 | 3.8 | 2.1 | 14.4* | 1.8 | 16.3* | 0.9
O=C(Nc1ccc(O)cc1)c1c(O)c2c([nH]c1=O)CCCC2 | 14.2* | 0.7 | 3.7* | 4.9 | 1.3 | 13.8* | 5.8 | 13.3* | 0.9
CN(CC(=O)Nc1ccc(Cl)c(C(F)(F)F)c1)C(=O)CCCNC(=O)c1ccc(Cl)cc1 | 0.3 | -1.3 | -0.7 | 0.2 | 0.6 | x | x | x | x
Nc1c(Cl)ncnc1Nc1ccc(C(=O)O)cc1 | -2.9 | -1.0 | -0.6 | -0.2 | -0.1 | x | x | x | x
SMILES | hgDAF-12 ag | ssDAF12 agonist | DAX1 inh-1 | hcDAF-12 act | DAX1 inh-2 | Wee1 degr inh | Wee1 stab conf | hgDAF12 ag | LXRb DAF12 ctr | others
CC(C)(C)C(=O)c1cnc(Nc2ccccc2Cl)s1 | 13.4* | 0.5 | 2.4 | 4.0 | 4.0 | 15.6* | 4.1 | 15.8* | 0.8
O=C(/C=C/c1ccc(Cl)cc1)Nc1nccs1 | 24.0* | 0.8 | 11.1* | 8.6* | 0.5 | 13.0* | 0.0 | 20.4* | 1.4 | DAX1 conf=18.1*;SF1 AF2mut Luc=10.4*;LXRb hcDAF ctr=1.8;hcDAF12 ag=7.7*
CN(CC(=O)N1CCc2ccccc21)S(=O)(=O)c1cccs1 | 13.4* | 0.2 | 2.6 | 2.9 | 2.2 | 13.8* | 4.1 | 11.8* | 0.6
Cc1ccc(C(C)C)c(OCC(=O)N2CCN(c3ncccn3)CC2)c1 | -2.4 | -0.5 | -0.5 | -0.5 | 0.8 | x | x | x | x
Cc1ccccc1-c1noc(-c2ccc(O)cc2)n1 | 18.1* | 0.9 | 3.5 | 6.9* | 1.3 | 11.0* | 6.3 | 16.0* | 0.7 | LXRb hcDAF ctr=0.8;hcDAF12 ag=4.2
Cc1ccc(Cc2cnc(N3C(=N)SC(C)C3=O)s2)cc1 (configuration not stated) | -1.7 | 0.5 | -1.1 | -0.7 | 0.2 | -2.1 | x | x | x
O=C(Nc1cccnc1)c1sc2cccc(F)c2c1Cl | 17.1* | -0.9 | 4.1* | 6.0* | 1.0 | 14.6* | -0.7 | 14.8* | 0.4
COc1ccc(-c2nc3cc([N+](=O)[O-])ccc3o2)cc1 | 13.9* | -0.4 | 2.2 | 2.4 | 6.2* | 14.2* | 1.4 | 16.6* | 0.8
Cc1ccc(NC(=O)COC(=O)c2ccco2)cc1 | -2.8 | -1.4 | 0.2 | 0.6 | -0.3 | 0.8 | x | x | x
